Measured values as given in PubChem BioAssay (EPA / NIEHS).
Results filed as inconclusive are left out. The source made the active and inactive calls. The calls were made as follows, unless noted: active = hit-call score of the fitted dose curve at least 0.9, where 1 is the maximum; inactive = score below 0.9.

How the values were obtained:
[1] = ATG_TAL_CIS: Attagene CIS-FACTORIAL HepG2 Assay for human TAL Basal Promoter (AID 2282966); details: HepG2 Attagene cis-factorial TAL promoter reporter; actives raise or lower the signal;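 also: background control endpoint measuring basal TAL promoter reporter mRNA not a specific factor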
Method in brief: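 Steps: transfect HepG2 with multiple reporter transcription units; dose 24 h; isolate RNA, reverse-transcribe, PCR-amplify, label with 6-FAM, digest with HpaI; resolve by capillary electrophoresis. Bidirectional fitting against DMSO baseline.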

[2] = ATG_TGFb_CIS: Attagene CIS-FACTORIAL HepG2 Assay for human Transforming Growth Factor (TGF) (AID 2282967); details: HepG2 Attagene CIS TGFb reporter, mRNA transcription; actives raise or lower the signal
Method in brief: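 Liver HepG2 line, cis-factorial reporter panel, 24 h dosing. Quantitation: RT-PCR products labeled with 6-FAM, cut with HpaI, resolved by capillary electrophoresis; DMSO-referenced bidirectional analysis.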

[3] = ATG_VDRE_CIS: Attagene CIS-FACTORIAL HepG2 Assay for human Vitamin D Receptor Element (VDRE) (AID 2282968); details: HepG2 VDRE cis-reporter transcription, actives raise or lower the signal
Method in brief: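 Cell-based multiplexed reporter format in human liver HepG2 cells, 24 h post-dose. Fluorescence from capillary electrophoresis of reporter cDNA gives the signal, with DMSO as negative control and baseline.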

[4] = target: X-box-binding protein 1 (Homo sapiens) (UniProt P17861); experiment: ATG_Xbp1_CIS: Attagene CIS-FACTORIAL HepG2 Assay for human X-box Binding Protein 1 (XBP1) (AID 2282972); details: HepG2 XBP1 cis-element reporter, Attagene multiplex; actives raise or lower the signal
Method in brief: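 HepG2, transient MRTU transfection (cis-promoter driven), 24 h compound exposure. Total RNA → oligo(dT) RT → PCR → 6-FAM labeling → HpaI cut → CE. Bidirectional fit vs DMSO.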

[5] = ATG_M_19_TRANS: Attagene TRANS-FACTORIAL HepG2 Assay for M19 Transcription Factor (Internal Marker) (AID 2282974; active = hit-call score of the fitted dose curve at least 0.9, where 1 is the maximum); details: HepG2 Attagene TRANS-FACTORIAL M19 internal marker reporter
Method in brief: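 HepG2 cells transiently transfected with multiple GAL4-UAS reporter transcription units were exposed to chemicals for 24 h. Reporter mRNA was read by RT-PCR, 6-FAM primer extension, HpaI digestion and capillary electrophoresis; gain of signal fitted relative to DMSO.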

[6] = target: Bile acid receptor (Homo sapiens) (UniProt Q96RI1); experiment: ATG_FXR_TRANS: Attagene TRANS-FACTORIAL HepG2 Assay for Farnesoid X Receptor (FXR) (AID 2282979; active = hit-call score of the fitted dose curve at least 0.9, where 1 is the maximum;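 also: hits raise reporter mRNA above DMSO so AC50 marks FXR activation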); details: HepG2 Attagene TRANS FXR-GAL4 reporter transcription
Method in brief: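 After 24 h chemical treatment of transfected HepG2 cells, GAL4-UAS reporter transcripts driven by an exogenous FXR-GAL4 fusion were measured by RT-PCR and capillary electrophoresis. Increases over DMSO were fitted.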

[7] = target: Oxysterols receptor LXR-beta (Homo sapiens) (UniProt P55055); experiment: ATG_LXRb_TRANS: Attagene TRANS-FACTORIAL HepG2 Assay for human Liver X Receptor beta (LXRb) (AID 2282981; active = hit-call score of the fitted dose curve at least 0.9, where 1 is the maximum); details: HepG2 Attagene TRANS GAL4-LXRb reporter, mRNA
Method in brief: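 Gain-of-signal mRNA reporter endpoint, DMSO as negative control. Transiently transfected HepG2 cells carrying the NR-Gal4 chimera and GAL4-UAS reporter units were treated 24 h; transcripts quantified by RT-PCR and capillary electrophoresis fluorescence.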

[8] = target: Hepatocyte nuclear factor 4-alpha (Homo sapiens) (UniProt P41235); experiment: ATG_HNF4a_TRANS: Attagene TRANS-FACTORIAL HepG2 Assay for human Hepatocyte Nuclear Factor 4 alpha (HNF4a) (AID 2282982; active = hit-call score of the fitted dose curve at least 0.9, where 1 is the maximum); details: HepG2 HNF4a transactivation reporter, mRNA readout
Method in brief: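 Gain-of-signal mRNA induction, relative to DMSO vehicle, was read after 24 h compound treatment of HepG2 cells bearing transfected GAL4-UAS reporters. Detection used RT-PCR, 6-FAM primer extension and capillary electrophoresis.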

[9] = ATG_M_32_TRANS: Attagene TRANS-FACTORIAL HepG2 Assay for M32 Transcription Factor (Internal Marker) (AID 2282984; active = hit-call score of the fitted dose curve at least 0.9, where 1 is the maximum;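 also: transcript level of a background control reporter unit measured by RT-PCR and capillary electrophoresis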); details: HepG2 Attagene TRANS M32 internal marker reporter
Method in brief: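 Capillary electrophoresis of 6-FAM-labelled reporter fragments gives the signal; data fitted for gain over DMSO negative control. Source: HepG2 cells bearing transient multiple reporter transcription units, 24 h exposure.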

[10] = target: Transcriptional activator Myb (Homo sapiens) (UniProt P10242); experiment: ATG_Myb_CIS: Attagene CIS-FACTORIAL HepG2 Assay for human Myeloblastosis (Myb) Proto-Oncogene Transcription Factor (AID 2282986); details: HepG2 Attagene CIS-FACTORIAL Myb reporter transcription; actives raise or lower the signal
Method in brief: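 HepG2 cells were transiently transfected with cis-regulated multiple reporter transcription units reflecting endogenous Myb activity, then exposed to compound for 24 hours. Reporter mRNA was measured by RT-PCR with capillary electrophoresis; bidirectional fitting versus DMSO baseline.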

[11] = target: Nuclear respiratory factor 1 (Homo sapiens) (UniProt Q16656); experiment: ATG_NRF1_CIS: Attagene CIS-FACTORIAL HepG2 Assay for human Nuclear Respiratory Factor 1 (NRF1) Orphan Gene (AID 2282987); details: HepG2 NRF1 cis-element reporter, Attagene multiplex; actives raise or lower the signal
Method in brief: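 HepG2 cells transiently transfected with multiple reporter transcription units under cis-regulatory promoter control, so endogenous transcription-factor activity is read. After 24 h compound exposure, reporter mRNA quantified by RT-PCR, fluorescent labelling, HpaI digestion and capillary electrophoresis; bidirectional fitting versus DMSO.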

[12] = ATG_GAL4_TRANS: Attagene TRANS-FACTORIAL HepG2 Assay for GAL4 (Internal Marker) (AID 2282976; active = hit-call score of the fitted dose curve at least 0.9, where 1 is the maximum); details: HepG2 Attagene TRANS GAL4 internal marker reporter
Method in brief: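 Liver HepG2 line bearing multiplexed GAL4-UAS reporter constructs; 24 h chemical treatment. Transcripts were quantified as fluorescent fragments on capillary electrophoresis after RT-PCR and HpaI cut, with activity fitted upward from DMSO.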

[13] = target: Glucocorticoid receptor (Homo sapiens) (UniProt P04150); experiment: ATG_GR_TRANS: Attagene TRANS-FACTORIAL HepG2 Assay for human Glucocorticoid Receptor (GR) (AID 2282978; active = hit-call score of the fitted dose curve at least 0.9, where 1 is the maximum;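 also: activators score as hits since higher reporter transcript over DMSO is fitted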); details: HepG2 Attagene TRANS GR reporter, mRNA transcription
Method in brief: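 HepG2 cells transiently transfected with multiplexed reporter units in which chimeric NR-GAL4 proteins drive GAL4-UAS reporters; 24 h compound exposure. Reporter mRNA measured by RT-PCR, 6-FAM labelling, HpaI digestion and capillary electrophoresis; gain-of-signal fitted versus DMSO.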

[14] = ATG_M_06_TRANS: Attagene TRANS-FACTORIAL HepG2 Assay for M06 Transcription Factor (Internal Marker) (AID 2282983; active = hit-call score of the fitted dose curve at least 0.9, where 1 is the maximum); details: HepG2 Attagene TRANS M06 internal marker reporter
Method in brief: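 Internal-marker background readout from a multiplexed TRANS reporter system in HepG2; 24 h dosing; mRNA induction quantified by RT-PCR plus capillary electrophoresis fluorescence; DMSO as negative control and baseline.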

[15] = target: Nuclear receptor subfamily 4 group A member 2 (Homo sapiens) (UniProt P43354); experiment: ATG_NURR1_TRANS: Attagene TRANS-FACTORIAL HepG2 Assay for human Nuclear Receptor Related Protein 1 (NURR1) (AID 2282985; active = hit-call score of the fitted dose curve at least 0.9, where 1 is the maximum); details: HepG2 Attagene TRANS reporter, mRNA readout
Method in brief: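 HepG2 / transient MRTU transfection / 24 h compound exposure / RT-PCR + CE fluorescence of reporter mRNA / gain-of-signal vs DMSO.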

[16] = target: Oxysterols receptor LXR-alpha (Homo sapiens) (UniProt Q13133); experiment: ATG_LXRa_TRANS: Attagene TRANS-FACTORIAL HepG2 Assay for human Liver X Receptor alpha (LXRa) (AID 2282980; active = hit-call score of the fitted dose curve at least 0.9, where 1 is the maximum); details: HepG2 Attagene TRANS reporter, LXRa transactivation
Method in brief: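 In this multiplexed TRANS system, compounds act on HepG2 cells carrying GAL4-UAS reporter units and a receptor-GAL4 fusion for 24 h. Induced reporter RNA is amplified, fluorescently labelled and sized by capillary electrophoresis, with DMSO as baseline.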

[17] = target: Estrogen-related receptor gamma (Homo sapiens) (UniProt P62508); experiment: ATG_ERRg_TRANS: Attagene TRANS-FACTORIAL HepG2 Assay for human Estrogen-Related Receptor gamma (ERRg) (AID 2282977; active = hit-call score of the fitted dose curve at least 0.9, where 1 is the maximum;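 also: hits increase reporter signal over DMSO so potencies reflect activators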); details: HepG2 Attagene TRANS reporter, ERRg transactivation
Method in brief: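 HepG2 cells transiently transfected with multiplexed GAL4-UAS reporter units and chimeric NR-Gal4 constructs were exposed to test chemicals for 24 h. Reporter mRNA was measured by RT-PCR, 6-FAM primer extension, HpaI digestion and capillary electrophoresis; gain-of-signal versus DMSO.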

Measured: outcome

X-box-binding protein 1 (Homo sapiens), sequence (P17861 whole entry, looked up): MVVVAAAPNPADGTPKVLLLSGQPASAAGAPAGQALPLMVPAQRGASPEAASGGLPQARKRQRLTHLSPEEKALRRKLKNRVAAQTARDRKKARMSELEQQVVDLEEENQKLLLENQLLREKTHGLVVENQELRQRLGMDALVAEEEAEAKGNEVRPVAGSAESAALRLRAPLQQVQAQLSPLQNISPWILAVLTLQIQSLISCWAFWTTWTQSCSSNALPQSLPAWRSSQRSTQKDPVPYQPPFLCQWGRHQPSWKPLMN
Glucocorticoid receptor (Homo sapiens), sequence (P04150 whole entry, looked up, the tested form may be a part): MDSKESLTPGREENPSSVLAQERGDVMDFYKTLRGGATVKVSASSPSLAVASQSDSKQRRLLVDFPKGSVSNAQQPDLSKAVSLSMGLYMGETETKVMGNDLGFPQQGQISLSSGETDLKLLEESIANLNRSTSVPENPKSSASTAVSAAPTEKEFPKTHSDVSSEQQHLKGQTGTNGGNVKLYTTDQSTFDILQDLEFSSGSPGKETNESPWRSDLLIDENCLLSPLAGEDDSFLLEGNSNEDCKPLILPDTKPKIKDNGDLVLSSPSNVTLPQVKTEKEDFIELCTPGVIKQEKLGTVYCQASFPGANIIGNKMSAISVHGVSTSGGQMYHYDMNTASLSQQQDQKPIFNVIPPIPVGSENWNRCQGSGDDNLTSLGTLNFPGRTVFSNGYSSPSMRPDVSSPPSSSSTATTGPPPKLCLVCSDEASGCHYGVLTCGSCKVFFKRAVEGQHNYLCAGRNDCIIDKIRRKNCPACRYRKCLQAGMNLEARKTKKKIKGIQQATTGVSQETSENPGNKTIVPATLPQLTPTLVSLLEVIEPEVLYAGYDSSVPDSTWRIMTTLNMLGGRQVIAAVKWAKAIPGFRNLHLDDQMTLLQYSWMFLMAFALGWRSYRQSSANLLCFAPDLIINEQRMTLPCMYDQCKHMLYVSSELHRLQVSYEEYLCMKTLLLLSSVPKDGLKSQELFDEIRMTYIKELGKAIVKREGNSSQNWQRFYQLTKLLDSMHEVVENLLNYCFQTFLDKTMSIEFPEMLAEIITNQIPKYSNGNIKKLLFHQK
Hepatocyte nuclear factor 4-alpha (Homo sapiens), sequence (P41235 whole entry, looked up, the tested form may be a part): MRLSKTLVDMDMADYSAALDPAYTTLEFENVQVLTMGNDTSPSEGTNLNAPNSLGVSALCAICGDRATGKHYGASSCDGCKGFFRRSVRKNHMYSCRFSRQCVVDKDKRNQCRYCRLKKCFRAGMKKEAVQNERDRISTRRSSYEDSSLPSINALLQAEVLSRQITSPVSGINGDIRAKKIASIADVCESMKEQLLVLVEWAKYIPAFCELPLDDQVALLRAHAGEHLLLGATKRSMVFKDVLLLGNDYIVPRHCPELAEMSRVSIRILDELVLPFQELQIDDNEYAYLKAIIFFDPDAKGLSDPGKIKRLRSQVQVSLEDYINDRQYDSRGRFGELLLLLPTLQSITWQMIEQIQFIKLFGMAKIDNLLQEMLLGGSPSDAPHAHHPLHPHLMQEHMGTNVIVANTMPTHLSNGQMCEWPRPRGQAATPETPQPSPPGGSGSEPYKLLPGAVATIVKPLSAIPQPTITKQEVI
Estrogen-related receptor gamma (Homo sapiens), sequence (P62508 whole entry, looked up, the tested form may be a part): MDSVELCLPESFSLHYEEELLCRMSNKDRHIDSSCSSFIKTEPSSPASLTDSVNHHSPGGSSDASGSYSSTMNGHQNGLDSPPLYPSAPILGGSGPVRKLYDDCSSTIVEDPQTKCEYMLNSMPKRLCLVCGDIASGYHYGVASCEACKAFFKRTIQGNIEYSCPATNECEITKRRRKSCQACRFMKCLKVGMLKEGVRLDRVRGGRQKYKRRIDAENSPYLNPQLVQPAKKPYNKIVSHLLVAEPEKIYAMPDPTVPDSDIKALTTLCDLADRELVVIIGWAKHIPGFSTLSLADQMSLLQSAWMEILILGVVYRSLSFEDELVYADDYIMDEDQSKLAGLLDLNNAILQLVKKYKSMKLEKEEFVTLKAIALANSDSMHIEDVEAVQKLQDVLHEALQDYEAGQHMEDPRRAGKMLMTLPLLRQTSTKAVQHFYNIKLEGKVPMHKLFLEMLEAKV
Transcriptional activator Myb (Homo sapiens), sequence (P10242 whole entry, looked up): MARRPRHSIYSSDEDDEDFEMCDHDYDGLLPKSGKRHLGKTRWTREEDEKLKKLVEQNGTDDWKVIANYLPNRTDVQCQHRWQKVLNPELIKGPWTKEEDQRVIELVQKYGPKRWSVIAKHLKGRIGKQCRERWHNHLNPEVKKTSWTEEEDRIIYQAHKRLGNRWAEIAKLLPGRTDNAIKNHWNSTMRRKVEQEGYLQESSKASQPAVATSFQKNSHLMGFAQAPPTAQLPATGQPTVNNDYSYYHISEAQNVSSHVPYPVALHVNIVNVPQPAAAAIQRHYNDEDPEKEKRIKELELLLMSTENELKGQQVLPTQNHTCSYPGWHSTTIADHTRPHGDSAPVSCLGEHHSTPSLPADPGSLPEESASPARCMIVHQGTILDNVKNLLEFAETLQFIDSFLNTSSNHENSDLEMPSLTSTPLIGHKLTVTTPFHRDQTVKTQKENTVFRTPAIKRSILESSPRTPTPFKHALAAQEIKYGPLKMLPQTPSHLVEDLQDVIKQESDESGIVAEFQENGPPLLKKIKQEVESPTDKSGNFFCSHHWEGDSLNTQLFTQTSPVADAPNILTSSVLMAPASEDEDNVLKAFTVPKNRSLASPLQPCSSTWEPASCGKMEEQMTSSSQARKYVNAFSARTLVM
Nuclear respiratory factor 1 (Homo sapiens), sequence (Q16656 whole entry, looked up): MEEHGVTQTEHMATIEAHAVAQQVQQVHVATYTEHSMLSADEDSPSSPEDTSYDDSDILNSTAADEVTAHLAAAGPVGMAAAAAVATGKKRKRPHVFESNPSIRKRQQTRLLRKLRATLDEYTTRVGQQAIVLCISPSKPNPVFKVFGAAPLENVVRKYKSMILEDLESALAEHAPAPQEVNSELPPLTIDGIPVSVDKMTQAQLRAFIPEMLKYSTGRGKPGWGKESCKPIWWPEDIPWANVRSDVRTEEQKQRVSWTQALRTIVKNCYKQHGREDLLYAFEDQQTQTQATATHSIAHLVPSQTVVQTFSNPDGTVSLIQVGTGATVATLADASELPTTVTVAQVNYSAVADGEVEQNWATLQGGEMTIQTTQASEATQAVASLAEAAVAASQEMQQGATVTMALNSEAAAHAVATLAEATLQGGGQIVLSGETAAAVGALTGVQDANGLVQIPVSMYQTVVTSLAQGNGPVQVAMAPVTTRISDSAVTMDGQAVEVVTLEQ
Oxysterols receptor LXR-beta (Homo sapiens), sequence (P55055 whole entry, looked up, the tested form may be a part): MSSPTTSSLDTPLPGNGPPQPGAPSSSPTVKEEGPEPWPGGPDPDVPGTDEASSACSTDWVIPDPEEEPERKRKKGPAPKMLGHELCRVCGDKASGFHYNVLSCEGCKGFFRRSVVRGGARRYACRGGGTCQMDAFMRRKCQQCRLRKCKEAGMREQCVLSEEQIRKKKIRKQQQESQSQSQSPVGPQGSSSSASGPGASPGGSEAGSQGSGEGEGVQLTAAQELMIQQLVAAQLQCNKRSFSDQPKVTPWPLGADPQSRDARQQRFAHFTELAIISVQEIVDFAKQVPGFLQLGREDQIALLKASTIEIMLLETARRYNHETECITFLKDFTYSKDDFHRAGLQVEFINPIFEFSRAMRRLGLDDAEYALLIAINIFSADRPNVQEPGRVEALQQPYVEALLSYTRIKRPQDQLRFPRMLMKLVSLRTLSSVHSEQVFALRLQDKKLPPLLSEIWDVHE
Bile acid receptor (Homo sapiens), sequence (Q96RI1 whole entry, looked up, the tested form may be a part): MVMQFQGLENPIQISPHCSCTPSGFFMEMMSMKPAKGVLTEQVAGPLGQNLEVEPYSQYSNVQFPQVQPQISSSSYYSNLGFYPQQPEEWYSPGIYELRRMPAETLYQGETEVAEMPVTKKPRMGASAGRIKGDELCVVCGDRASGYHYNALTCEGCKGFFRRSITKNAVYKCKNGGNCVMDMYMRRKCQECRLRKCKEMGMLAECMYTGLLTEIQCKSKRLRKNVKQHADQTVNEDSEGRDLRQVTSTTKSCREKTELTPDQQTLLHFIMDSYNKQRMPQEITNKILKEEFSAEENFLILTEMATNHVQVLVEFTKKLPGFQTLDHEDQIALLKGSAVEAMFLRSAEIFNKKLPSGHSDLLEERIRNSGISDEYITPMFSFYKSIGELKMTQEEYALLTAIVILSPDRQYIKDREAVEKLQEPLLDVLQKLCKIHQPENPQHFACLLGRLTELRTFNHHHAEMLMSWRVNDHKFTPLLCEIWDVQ
Oxysterols receptor LXR-alpha (Homo sapiens), sequence (Q13133 whole entry, looked up, the tested form may be a part): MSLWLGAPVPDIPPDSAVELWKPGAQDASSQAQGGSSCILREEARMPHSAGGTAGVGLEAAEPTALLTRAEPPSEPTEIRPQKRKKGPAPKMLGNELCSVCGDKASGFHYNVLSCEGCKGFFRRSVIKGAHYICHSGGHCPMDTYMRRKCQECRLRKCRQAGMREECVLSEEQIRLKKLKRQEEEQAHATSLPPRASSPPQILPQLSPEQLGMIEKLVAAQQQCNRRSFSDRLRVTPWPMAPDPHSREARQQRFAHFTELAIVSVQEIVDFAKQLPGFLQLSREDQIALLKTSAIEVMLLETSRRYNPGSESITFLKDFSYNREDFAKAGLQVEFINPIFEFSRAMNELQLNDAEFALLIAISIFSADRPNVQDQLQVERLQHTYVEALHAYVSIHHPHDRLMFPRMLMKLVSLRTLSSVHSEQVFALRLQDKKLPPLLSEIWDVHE

O=C(C(Cl)Cl)N1CCOC12CCCCC2
not listed: [12] | [13] | [14] | [15] | [16] | [17]
inactive: all other assays above

CCCCCc1ccc(Cl)cc1
inactive: [1] | [2] | [3] | [4] | [5] | [12] | [13] | [11]

C=COCCCC
not listed: [8] | [9] | [13] | [14] | [15] | [16] | [17]
inactive: all other assays above

O=C(O)CC(C(=O)O)C(CC(=O)O)C(=O)O (stereo not given)
not listed: [8] | [12] | [13] | [15] | [16] | [17]
inactive: all other assays above

FC(F)=C(F)OC(F)(F)C(F)(F)C(F)(F)F
not listed: [6] | [8] | [9] | [13] | [14] | [16] | [17]
inactive: all other assays above

CC=C1CC2C=CC1C2 (stereo not given)
not listed: [6] | [8] | [12] | [13] | [14] | [17]
inactive: all other assays above

CCCCCCCCO[C@@H]1O[C@H](CO)[C@@H](O)[C@H](O)[C@H]1O
not listed: [10] | [13] | [14] | [16] | [17]
inactive: all other assays above

CC1=NN(c2cc(S(=O)(=O)O)ccc2Cl)C(=O)C1N=Nc1ccccc1 (stereo not given)
not listed: [12] | [15] | [17]
inactive: all other assays above

COCCOCCOCCOCCOC
not listed: [5] | [6] | [9] | [15] | [16] | [17]
inactive: all other assays above

CCOC(=O)CC(C(C)=O)C(C)=O
not listed: [6] | [7] | [9] | [12] | [14] | [15] | [17]
inactive: all other assays above

NNC(=O)c1cccc(C(=O)NN)c1
not listed: [5] | [6] | [15] | [16] | [17]
inactive: all other assays above

CCOC(=O)Cc1cccc2ccccc12
not listed: [6] | [8] | [12] | [13] | [14] | [15]
inactive: all other assays above

O=C(O)C(c1ccc(Cl)cc1)c1ccc(Cl)cc1
inactive: [1] | [2] | [3] | [4] | [5] | [12] | [16] | [8] | [11]

O=CC1CC1
inactive: [1] | [2] | [3] | [4] | [5] | [16] | [9] | [10] | [11]

CC(=O)CC(N)=O
not listed: [6] | [7] | [12] | [15] | [16] | [17]
inactive: all other assays above

Nc1ccc(-c2ccc(F)cc2)cc1
not listed: [7] | [12] | [13] | [14] | [15] | [16]
inactive: all other assays above

CCCCCCCC(C)=O
not listed: [6] | [13] | [15] | [16] | [17]
inactive: all other assays above

NC(=O)NNC(N)=O
not listed: [6] | [7] | [12] | [14]
inactive: all other assays above

NC(=O)C1CO1 (stereo not given)
not listed: [6] | [7] | [12] | [14] | [15] | [16] | [17]
inactive: all other assays above

CO[Si](CCC1CCC2OC2C1)(OC)OC (stereo not given)
inactive: [1] | [2] | [3] | [4] | [5] | [12] | [13] | [9] | [11]

CCOC(F)(F)C(F)(F)C(F)(F)C(F)(F)F
not listed: [5] | [7] | [8] | [15] | [17]
inactive: all other assays above

CC(C)CCCCCOC(=O)CCS
not listed: [6] | [12] | [13] | [14] | [15] | [16] | [17]
inactive: all other assays above

C=CC(C)(CCC=C(C)C)OC(=O)C(C)C (stereo not given)
not listed: [6] | [7] | [8] | [9] | [12] | [17]
inactive: all other assays above

CC(=O)[C@H]1[C@H](C#N)C[C@H]2[C@@H]3CC=C4C[C@@H](O)CC[C@]4(C)[C@H]3CC[C@@]21C
not listed: [6] | [8] | [9] | [12] | [17]
inactive: all other assays above
